Source: PubChem BioAssay (NCATS)
The other results are listed elsewhere or left out. A call without a number means that no potency is given here. Records with an inconclusive call do not appear. Calls of active or inactive are those of the source. The call rests on the fitted dose curve; in most records, active means well fitted inhibition curve with a large enough effect; inconclusive means small, poorly fitted or top-dose-only effect; inactive means flat fitted curve, though single readings scatter.

system: NanoLuc luciferase (engineered Oplophorus gracilirostris luciferase); experiment: Biochemical coelenterazine-based NLuc counterscreen for small molecule modulators of PMP22 gene expression - Km assay (AID 1508639); conditions: secreted NLuc enzyme, coelenterazine luminescence, Km conditions; series mostly up to 57.5 µM
Text: Assay Provider: Jim Inglese Ph.D. National Center for Advancing Translational Science, National Institutes of Health, Rockville, MD CMT is a heterogeneous group of neurological disorders that affect approximately 1 in 2,500 people. In particular, the most common form of CMT, CMT1A is genetically linked to the duplication of the PMP22 gene which leads to Schwann cell overexpression, thus manifesting itself as a typical case of dose-sensitive diseases. To identify small molecule compounds that can mediate the expression of PMP22 we developed a phenotypic assay screening strategy by utilizing genome editing techniques to construct Schwann cell lines containing novel reporter technology to monitor the transcriptional or translational regulation of PMP22. For high sensitivity we use a bioluminescent reporter system embedded in the 3' UTR of the PMP22 gene (S16(c9) Pmp22-F2sN) to identify compounds that inhibit gene expression. […] We can further discriminate the effect of all transcriptionally active molecules on PMP22 translation or stability with an assay that incorporates a short NLuc peptide (HiBiT) at the C-terminus of expressed PMP22 (S16(f8) PMP22-HiBiT) allowing alpha complementation and luminescence detection of membrane-associated PMP22 protein. These assays were screened against the NCATS Sytravon Library Collection. Miniaturization of these assays to 1536-well plate format for quantitative high throughput screening (qHTS) yielded rich data sets immediately from the qHTS assay (S16(c9) Pmp22-F2sN), when compared with data from a cell viability assay (Cell TiterGlo) to identify compounds that decreased the output signals through cellular toxicity to streamline the selection process of actives for subsequent characterization using the HiBiT assay (S16(f8) PMP22-HiBiT).
Biochemical Coelenterazine-based solution NLuc assay (Km assay) PROTOCOL TABLE (format as described by Inglese J, Shamu CE and Guy RK. 2007) SEQUENCE No. (e.g., 1, 2, 3, etc.); PARAMETER (e.g., Cells, Incubation, Reagent, etc.); VALUE and DESCRIPTION. 1. Reagent. Add 2 uL substrate per well into Greiner 1536-well white/solid bottom high base, medium binding plates. 2. Compounds. Library compounds and controls added at 23nL per well, transferred by Pin Tool. 3. Incubation. Incubate plates 5 min at ambient temperature. 4. Reagent. Add 2uL NLuc enzyme solution per well of Greiner 1536-well plates. 5. Incubation. Incubate plates at room temperature for 10 min., protect from light. 6. Detector. FLuc luminescence measured using CCD-based camera (Viewlux). NOTES (numbers refer to Sequence numbers above; values are from representative experiments) 1. Freshly prepared 15 uM Coelenterazine, 0.3M Sodium Ascorbate, 0.005M NaCl and 0.1% TritonX in PBS pH7.4, filtered through […]. 4. Enzyme was obtained by filtering media of S16 cells expressing secreted NLuc (Inglese et al. 2014) grown to 80-90% confluency in DMEM High Glucose, No Phenol Red media + 10% heat inactivated FBS + 1% Pen/Strep supplemented media6. Luminescence Read (Fluc): Clear filter; Exposure = 10 sec, Gain = High, Speed = Slow, Binning = 2X 6. Luminescence Read (Nluc): Clear filter; Exposure = 1 sec, Gain = High, Speed = Slow, Binning = 2X REFERENCES: 1. Inglese J, Shamu CE and Guy RK, Reporting data from high throughput screening of small molecule libraries, Nature Chemical Biology, 2007, 3(8): 438-441. doi.org/10.1038/nchembio0807-438 2. Yasgar A, Shinn P, Jadhav A, Auld DS, Michael S, Zheng W, Austin CP, Inglese J and Simeonov A, Compound Management for Quantitative High-Throughput Screening. J. Assoc. Lab. Auto., 2008, 13: 79-89. doi: 10.1016/j.jala.2007.12.004 3. Inglese, J., Dranchak, P., Moran, J. J., Jang, S. W., Srinivasan, R., Santiago, Y., Zhang, L., Guha, R., Martinez, N., MacArthur, R., Cost, G. J., and Svaren, J. (2014) Genome editing-enabled HTS assays expand drug target pathways for Charcot-Marie-tooth disease, ACS Chem Biol 9, 2594-2602.
Potency means the concentration at half of the fitted maximal effect.

Structure (SMILES)	Potency
CCOC(=O)c1ccc(N2C(=O)c3n[nH]c(C)c3C2c2ccc(O)c(OC)c2)cc1 (stereo unspecified)	19.3 µM (active)
Cc1cccc(Nc2cc(C)nc(-n3nc(C)cc3C)n2)c1	9.68 µM (active)
COc1ccc(-c2onc(C)c2C)cc1S(=O)(=O)NCC1CCN(Cc2cccc(F)c2)CC1	inactive
CCCCOc1ccc(CN2C(=O)C(=O)c3cc(Br)cc(C)c32)cc1OC	inactive
O=C(c1ccc(C(F)(F)F)cc1)N1CCC(c2nc(-c3ccc(S(=O)(=O)N4CCCC4)cc3)no2)CC1	inactive
Cc1ccccc1CNC(=O)CSc1nnc(C)c2c(C)n(-c3ccccc3)nc12	inactive
CCCS(=O)(=O)c1ncc(Cl)c(C(=O)Nc2scc(-c3ccccc3)c2C(=O)OCC)n1	inactive
O=C(NCCCN1CCN(c2cccc(Cl)c2)CC1)c1nnc(Cc2ccc(F)cc2Cl)o1	inactive
CC(=O)N1CCCc2cc(S(=O)(=O)N3CCCC(C(=O)N4CCN(c5cccc(Cl)c5)CC4)C3)ccc21 (stereo unspecified)	inactive
Cc1nnc(SCC(=O)NCc2ccccc2Cl)c2nn(-c3ccccc3)c(C)c12	inactive
CCOC(=O)c1ccc(NC(=O)CSc2nc3c([nH]c4ccccc43)c(=O)n2C)cc1	inactive
COc1cccc(NC(=O)CSC2=Nc3ccccc3C3=NC(CC(=O)NC4CCCCC4)C(=O)N23)c1 (stereo unspecified)	inactive
COc1ccccc1Nc1c2c(nc3ccc(NC(=O)/C=C/c4cc(OC)c(OC)c(OC)c4)cc13)CCCC2	1.93 µM (active)
CCC1=Nc2cc(C(=O)NCCCOC(C)C)ccc2Sc2ccc(C)cc21	inactive
CCCn1c2ccccc2c2cnn(CC(=O)NCC3CCN(Cc4ccc(C)cc4)CC3)c(=O)c21	inactive
Cc1ccc(OCCSc2nc3ccc(NC(=O)COc4ccc(C)cc4)cc3s2)cc1	inactive

Structure (SMILES)	Potency
CCOC(=O)c1c(C)[nH]c(CCC(=O)NCCCN2CCN(c3cccc(Cl)c3)CC2)c1C	inactive
CCOC(=O)C1CCN(C(=O)CSc2c3c(nc4ccc(Cl)cc24)CCCC3)CC1	inactive
CCCn1c(=N)c(C(=O)NCc2ccccc2)cc2c(=O)n3cccc(C)c3nc21	inactive
CCc1ccc(C2CC(=O)c3c([nH]c(C(=O)OCc4ccc(C)cc4)c3C)C2)cc1 (stereo unspecified)	inactive
CCOC(=O)c1c(C)[nH]c(CCC(=O)NCCCN2CCN(c3cc(C)ccc3C)CC2)c1C	inactive
CCOc1ccc(NC(=O)c2c(NC(=O)Cc3ccccc3)sc3c2CCC(C)C3)cc1 (stereo unspecified)	17.2 µM (active)
Cc1ccc(CCNC(=O)C2CCN(c3nnc(-n4cccc4CNc4ccc(C)cc4)s3)CC2)cc1	inactive
Cc1cc(F)ccc1NS(=O)(=O)c1ccc(-n2cccn2)cc1	13.7 µM (active)
CC(C)(C)c1ccc(C(=O)NCC(c2ccco2)S(=O)(=O)c2ccc(F)cc2)cc1 (stereo unspecified)	inactive
CCC1CCCCN1CCCNC(=O)c1cc2c(Cl)nc3ccccc3c2s1 (stereo unspecified)	inactive
Cc1cc(OCC(=O)NCC2(N(C)C)CCCCC2)cc(C)c1Cl	inactive
O=C(c1ccc2c(c1)N(Cc1ccc(F)cc1)C(=O)c1ccccc1S2(=O)=O)N1CCN(c2ccccn2)CC1	1.93 µM (active)
COc1ccc(CCNC(=O)c2cc(=O)c3c(C)cc(C)cc3o2)cc1OC	0.273 µM (active)
Cc1ccc(C)n1-c1nnc(N2CCC(C(=O)NCc3ccccc3Cl)CC2)s1	inactive
CCOCCCNC(=O)c1c(NC(=O)c2nc(SC)ncc2Cl)sc2c1CCCC2	inactive
